The panel holds about 83,000 compounds, 20% with a hit somewhere; the sample as a whole holds those more often.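 Step 1: grow cells in 96-well plates. Step 2: add test compound at a single concentration. Step 3: incubate 48 h. Step 4: record percent growth.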 A number with no mark means an inactive call. Active and inactive are the calls of the source. How the source made its calls: active means growth percent below 10; inactive means the rest.
Assays:
Test in all cases: NCI-60 one-dose screen, 48 h (100 = growth as untreated, 0 = no growth, -100 = all killed)
Details in all cases: 10 µM unless noted
SR leukemia = system: SR leukemia
OVCAR-8 ovarian = system: OVCAR-8 ovarian
OVCAR-5 ovarian = system: OVCAR-5 ovarian
SK-OV-3 ovarian = system: SK-OV-3 ovarian
IGROV1 ovarian = system: IGROV1 ovarian
OVCAR-3 ovarian = system: OVCAR-3 ovarian
NCI/ADR-RES ovarian = system: NCI/ADR-RES ovarian
T-47D breast = system: T-47D breast
BT-549 breast = system: BT-549 breast
MDA-MB-435 melanoma = system: MDA-MB-435 melanoma
SW-620 colon = system: SW-620 colon
MCF7 breast = system: MCF7 breast
HCT-116 colon = system: HCT-116 colon
HCC-2998 colon = system: HCC-2998 colon
KM12 colon = system: KM12 colon
OVCAR-4 ovarian = system: OVCAR-4 ovarian
HS 578T breast = system: HS 578T breast
RPMI-8226 leukemia = system: RPMI-8226 leukemia

Compound | growth (SR leukemia) | growth (OVCAR-8 ovarian) | growth (OVCAR-5 ovarian) | growth (SK-OV-3 ovarian) | growth (IGROV1 ovarian) | growth (OVCAR-3 ovarian) | growth (NCI/ADR-RES ovarian) | growth (T-47D breast) | growth (BT-549 breast) | growth (MDA-MB-435 melanoma) | growth (SW-620 colon) | growth (MCF7 breast) | growth (HCT-116 colon) | growth (HCC-2998 colon) | growth (KM12 colon) | growth (OVCAR-4 ovarian) | growth (HS 578T breast) | growth (RPMI-8226 leukemia)
O=[N+]([O-])c1ccc(N=Nc2c(NNc3ccc([N+](=O)[O-])cn3)cc(S(=O)(=O)O)c3ccccc23)nc1 | 47.2% | 67.5% | 91.4% | 78% | 84.9% | -5.33% (active) | 79.5% | 90.9% | 81.7% | 90% | 83.1% | 85.9% | 69.6% | 87.1% | 87.6% |  |  | 
NC(=S)N1N=C(c2ccc(Cl)cc2)CC1c1cc2ccccc2[nH]c1=O (stereo not given) | 82.4% | 111% | 108% |  | 101% | 119% | 108% | 89.2% | 102% | 104% | 108% | 95.5% | 103% |  | 114% | 100% | 112% | 
CC1CCCN(CCCCOc2ccc(-c3ccc(C#N)cc3)cc2)C1 (stereo not given) | 86.8% | 82.3% | 97.1% |  | 107% | 98.6% | 89.7% | 79.1% | 85.6% | 99.4% | 96.8% | 86.4% | 87.8% | 86.6% | 96.1% | 93.8% | 87.4% | 
COc1ccc(CC2c3cc(OC)c(OC)cc3CC[N+]2(C)CCC(=O)OCCCCCOC(=O)CC[N+]2(C)CCc3cc(OC)c(OC)cc3C2Cc2ccc(OC)c(OC)c2)cc1OC (stereo not given) |  | 96.5% | 103% | 110% | 102% | 95.9% | 78.1% | 94.5% | 103% | 96.7% | 100% | 85.2% | 88.5% | 105% | 101% | 89.8% | 93.4% | 96.3%
COc1nccc2c(Sc3ccccc3)nc(N)nc12 |  | 101% | 107% | 114% | 114% | 119% | 106% | 107% | 85.9% | 110% | 109% | 91.9% | 97.6% | 106% | 113% | 99.7% | 113% | 93.2%
Cc1c(C(=O)CCl)c(=O)n(-c2ccccc2)n1C | 20.1% | 72.3% | 94.5% | 103% | 48.6% |  | 83.3% | 34.3% | 61.2% | 40% | 36.6% | 38.2% |  | 85.9% | 88.7% |  | 57.5% | 
O=C1Nc2ccc(Cl)cc2/C1=C\c1c(-c2ccc(F)cc2)nc2ccccn12 |  | 22% | 37% | -52.1% (active) | 20.6% | -70.4% (active) | -37% (active) | 9.64% (active) | 15.7% | -34.5% (active) | 8.89% (active) | -9.38% (active) | -78.7% (active) | 44.7% | -32.1% (active) | -69.7% (active) | 1% (active) | 70.4%
NC(CCC(=O)NC(CS)C(=O)NCC(=O)O)C(=O)O (stereo not given) | 97.3% | 98.7% | 97.6% |  | 98.1% | 110% | 107% | 107% | 119% | 106% | 103% | 103% |  | 60% | 108% | 108% | 107% | 
NC(=O)N/N=C\c1ccc([N+](=O)[O-])o1 | 96.1% | 97.6% | 103% | 114% | 105% | 109% | 95.1% | 101% | 106% | 102% | 96.9% | 94.6% | 109% | 104% | 98.1% |  | 79.2% | 
COc1ccc(-c2cnnn2-c2nonc2-n2cccc2)cc1 |  | 31.3% | 37.2% | -4.76% (active) | 28.9% | -38.9% (active) | 6.88% (active) | 44.8% | 47.6% | -44.1% (active) | 19.1% | 14.5% | 8.3% (active) | 6.73% (active) | 3.78% (active) | 42.9% | -1.93% (active) | 27.9%
Fc1ccc(-c2nc(-c3ccc(-c4nc5ccc(F)cc5[nH]4)cc3)no2)cc1 |  | 86.5% | 94.7% | 39.8% | 74.3% | 94.3% | 73.9% | 62.8% | 60.1% | 68.2% | 64.7% | 52.5% | 73% | 82.2% | 60.5% | -8.43% (active) | 71.3% | 88.1%
CCN(CC)c1ccc(/C=C2/NC(=O)NC2=O)cc1 |  | 79.9% | 33.2% | 33.7% | 46.7% | 19.3% | -31.9% (active) | 16.2% | 38.9% | -34.1% (active) | 29% | 6.89% (active) | 20.2% | 39.5% | 20.5% | 77% | -2.99% (active) | 74.1%
CCOC(=O)c1cc(C(=O)OCC)c(C)nc1C | 87.9% | 104% | 99.8% | 114% | 111% | 114% | 110% | 102% | 115% | 105% | 110% | 90.9% |  |  | 111% |  | 126% | 
COC(=O)CSc1ccc(Cl)cc1 | 78% | 106% | 107% | 102% | 93.9% | 122% | 115% | 98.7% | 105% | 107% | 106% | 97.2% | 95.5% | 97.4% | 111% |  | 108% | 
O=C1OCC2=C1C(c1ccccc1)c1cc3c(cc1N2CCO)CCC3 (stereo not given) |  | 36.5% | 26.1% | -20.7% (active) | 12.4% | -21.6% (active) | -70.4% (active) | 37.8% | -1.32% (active) | -31.9% (active) | 21.5% | -3.45% (active) | 4.41% (active) | -19.8% (active) | 11.2% | 30% | 3.94% (active) | 23.9%
O=[N+]([O-])c1ccc(Sc2nc(Cl)nc(NC3CCCC3)n2)cc1 | -28.3% [100 µM] (active) |  | -90.5% [100 µM] (active) | -100% [100 µM] (active) | -67.8% [100 µM] (active) | -100% [100 µM] (active) | -49.1% [100 µM] (active) | -35.4% [100 µM] (active) | -97.1% [100 µM] (active) | -95.9% [100 µM] (active) | -63.1% [100 µM] (active) | -84.9% [100 µM] (active) | -94.3% [100 µM] (active) | -86.5% [100 µM] (active) | -96.9% [100 µM] (active) | -100% [100 µM] (active) | 11.7% [100 µM] | 
CCOC(=O)Nc1ccc2nc(N3CCCCCC3)sc2c1 |  | 32.7% | 65.7% | 5.7% (active) | 49.8% | -20.5% (active) | 0.974% (active) | 41.6% | 65.7% | 7.4% (active) | 24.5% | 19.5% | 27.9% | 50.3% | 21.6% | 57.5% | 43.7% | 19.5%
COc1ccc(N=C2CSc3nnc(-c4cc(F)c(Cl)cc4Cl)n3N2)cc1 |  | 6.26% (active) | -20.5% (active) | -42.3% (active) | -45.1% (active) | -74% (active) | 9.18% (active) | -20.1% (active) | -21.2% (active) | -45.6% (active) | -47.1% (active) | -34.3% (active) | -61.4% (active) | -71.4% (active) | -12.3% (active) | -59.2% (active) | -43.8% (active) | -23.5% (active)

Reference: PubChem BioAssay (NCI)
